Source: ChEMBL document CHEMBL1157539, “Thousands of chemical starting points for antimalarial lead identification” (Nature, 2010)

How the values were obtained:
Assay type in all cases: functional
Plasmodium falciparum [1] = assay: GSK_TCMDC: Inhibition of Plasmodium falciparum 3D7 in whole red blood cells, using parasite LDH activity as an index of growth. Test compounds present at 2uM
Plasmodium falciparum [2] = assay: GSK_TCMDC: Inhibition of Plasmodium falciparum Dd2 in whole red blood cells, using parasite LDH activity as an index of growth. Test compounds present at 2uM
HepG2 = assay: GSK_TCMDC: Percent inhibition of human HepG2 cell line. Test compounds present at 10uM.

| SMILES | Inhibition (Plasmodium falciparum [1]) [%] | Inhibition (Plasmodium falciparum [2]) [%] | Inhibition (HepG2) [%] |
| --- | --- | --- | --- |
| Nc1cccc(CNCc2ccc(-c3cccc(-c4nc5cc(C(F)(F)F)ccc5[nH]4)c3)cc2)c1.O=C(O)C(F)(F)F | 100 | 100 | 60 |
| O=c1nc(NCCCCCN2CCC(c3c[nH]c4ccccc34)CC2)[nH]cc1Cc1ccc(Cl)c(Cl)c1 | 94 | 8 | 21 |
| Cc1cc(-c2c[nH]c3ncc(-c4cccc5ncccc45)cc23)ccc1C(=O)O.O=C(O)C(F)(F)F | 99 | 77 | 31 |
| CC=CC1CCNC(C(O)c2ccnc3ccc(OC)cc23)C1 (centres undefined) | 91 | 1 | 0 |
| O=C(Nc1ccc(S(=O)(=O)NCCCN2CCOCC2)cc1)c1cc(-c2ccccc2)[nH]n1 | 82 | 29 | 16 |
| Cc1ccccc1CCNC(=O)c1cnc(N2CCN(c3ccncc3)CC2)c(Cl)c1.O=C(O)C(F)(F)F | 100 | 95 | 36 |
| Br.Cn1c(=N)n(CC(=O)OCc2ccc(OCc3ccccc3)cc2)c2ccccc21 | 100 | 74 | 5 |
| Cc1cc(N(C)C)nc(Nc2ccc(NC(=O)c3c(F)cccc3F)cc2)n1 | 94 | 45 | 50 |
| Cc1cc2c(cc1C(F)(F)F)N(C(=O)Nc1cc(C(=O)NC3CCN(Cc4ccccc4)C3)cc(C(F)(F)F)c1)CC2.Cl (centres undefined) | 100 | 97 | 22 |
| N#CCCN1CCN(Cc2cccc(-c3ccc(-c4nc5ccccc5[nH]4)s3)c2)CC1.O=C(O)C(F)(F)F | 96 | 8 | 48 |
| FC(F)(F)c1ccc(-c2ccc(CNC3CCN(CCN4CCOCC4)CC3)cc2)cc1 | 100 | 74 | 44 |
| COc1ccc(CNCc2cccc(-c3cccc(-c4nc5cccc(C)c5[nH]4)c3)c2)cc1.O=C(O)C(F)(F)F | 100 | 60 | 31 |
| COCCNCc1ccc(-c2cccc(CN(C(=O)NCCc3ccccc3)C3CCN(Cc4ccccc4)CC3)c2)cc1.O=C(O)C(F)(F)F | 88 | 90 | 25 |
| O=C(Nc1cccc(-c2ccc(-c3nc4ccccc4[nH]3)cc2)c1)c1cnn2cccnc12 | 87 | 1 | 9 |
| Cl.OCCNc1nc(Nc2ccc(Cl)cc2)nc2ccccc12 | 100 | 99 | 30 |
| Cc1ccoc1C(=O)Nc1cccc(-c2cccc(-c3nc4cc(C(F)(F)F)ccc4[nH]3)c2)c1 | 98 | 37 | 39 |
| Clc1ccc(Cn2nc(Br)nc2Br)c(Cl)c1 | 96 | 96 | 4 |

| SMILES | Inhibition (Plasmodium falciparum [1]) [%] | Inhibition (Plasmodium falciparum [2]) [%] | Inhibition (HepG2) [%] |
| --- | --- | --- | --- |
| Cc1ccc(-c2nnc(-c3ccc(C(=O)NC4CCN(Cc5ccc(C#N)cc5)CC4)cc3)o2)cc1Br | 91 | 7 | 41 |
| COc1ccc2nccc([C@@H](O)CN3CCC(NC[C@H](Cc4ccccc4)NC(=O)OC(C)(C)C)CC3)c2c1.O=C(O)C(=O)O | 98 | 86 | 18 |
| Br.CCn1c2c(c(=N)c3ccccc31)CCC2 | 83 | 61 | 11 |
| Fc1cccc(COc2ccc(Nc3ncnc4sc(C#CC5CCCCN5)cc34)cc2Cl)c1.O=C(O)C(F)(F)F (centres undefined) | 100 | 100 | 30 |
| CCCCOc1ccccc1C(=O)NCc1csc(-c2ccccc2)n1 | 93 | 91 | 17 |
| CNC(=O)NC1CCN(Cc2c(-c3cccs3)nc3ccccc3c2C(=O)N[C@@H](C)C2CCCCC2)CC1 | 99 | 97 | 5 |
| Cc1ccc(O)c(-c2cc(C(=O)Nc3ccc(S(=O)(=O)N4CCCC(C)C4)cc3)[nH]n2)c1 (centres undefined) | 96 | 97 | 27 |
| CCCCNC(=O)[C@@H](NC(=O)c1ccc(O)c(-c2ccc(Cl)c(Cl)c2)c1)C(C)C | 97 | 98 | 0 |
| Cc1ccccc1C1CCN(c2ccc(C(=O)Nc3ccc(F)cc3)cn2)CC1.O=C(O)C(F)(F)F | 96 | 96 | 45 |
| COc1ccc2nccc(NC(=O)C3CCC(NCc4cnc(SC)c([N+](=O)[O-])c4)CC3)c2n1.Cl (centres undefined) | 89 | 44 | 8 |
| Cc1ccc(-n2c(Cc3cccc4ccccc34)nnc2SCCC#N)c(C)c1 | 95 | 98 | 0 |
| O=C1C(c2ccccc2)=C(Nc2cccc(OC(F)(F)C(F)F)c2)c2ccccc21 | 96 | 96 | 0 |
| COc1ccc(CN2CCCC(C(=O)c3ccc(C(F)(F)F)cc3)C2)c(O)c1 (centres undefined) | 98 | 88 | 0 |
| CC(C)(C)c1ccc2[nH]c(-c3ccc(C(=O)NCCCc4ccccc4)cc3)nc2c1 | 95 | 14 | 11 |
| Cc1ccc(-n2c(=O)c3cccnc3n2CC(=O)Nc2cccc(C)c2C)cc1 | 96 | 20 | 9 |
| CCOc1ccc2c(=NN=Cc3cccc(OC)c3)cc(C)[nH]c2c1 | 97 | 81 | 38 |
